Results from PubChem BioAssay.
Unmarked numbers belong to inactive results. Where a call stands in place of a potency, no number is given. For some assays here: Potency and affinity values are given separately. Calls of active or inactive are those of the source. Unless noted, the rule behind the calls is not given here.

Legend:
[1] = antimalarial activity against Dd2 strain (AID 2302;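 active = growth inhibition above 50% at the single 2 µM test dose, taken to imply half-maximal potency below 2 µM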); conditions: P. falciparum Dd2 in RBCs, LDH growth readout, 72 h; at 2 µM; stronger effect = higher value
[2] = HepG2 cytotoxicity, primary screen, cytotoxicity control for P. falciparum antimalarial project, cell-based, ATP luminescence (AID 2303;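 active = inhibition above 50%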); conditions: HepG2 viability, 24-48 h, at 10 µM, stronger effect = higher value
[3] = biological target: L-lactate dehydrogenase (Plasmodium falciparum (isolate CDC / Honduras)) (UniProt Q27743); assay: PfLDH activity inhibition – cell lysate, 3D7 strain, counter-screen for P. falciparum growth inhibition project (AID 2304); conditions: P. falciparum 3D7 crude extract, LDH APAD/NBT absorbance; at 2 µM; stronger effect = higher value
[4] = inhibition of 3D7 malaria parasite growth – strain 3D7 (AID 2306); conditions: P. falciparum 3D7 erythrocytic growth, LDH absorbance, 72 h; at 2 µM; stronger effect = higher value
[5] = biological target: Calcium-dependent protein kinase 1 (Plasmodium falciparum (isolate 3D7)) (UniProt P62344); assay: PfCDPK1 kinase inhibitors, biochemical, TCAMS library (AID 1159585; cut-off not given, nearly all actives have IC50 up to about 0.98 µM;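 note: inhibitors leave more ATP so luminescence rises with inhibition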); conditions: recombinant PfCDPK1, Kinase-Glo ATP depletion luminescence
[6] = biological target: Plasmodium falciparum protein kinase 6 (PK6, PF3D7_1337100) (UniProt Q8IDW1); assay: PfPK6 kinase inhibitors, biochemical, TCAMS library (AID 1159586); conditions: recombinant PfPK6, Kinase-Glo ATP depletion luminescence
[7] = biological target: Protein kinase 7 (PK7), Plasmodium falciparum 3D7 (PF3D7_0213400) (UniProt Q7YTF7); assay: inhibition of Plasmodium PK7 catalytic activity – biochemical, TCAMS antimalarial set, Kinase-Glo luminescence (AID 1159587); conditions: recombinant PfPK7, Kinase-Glo ATP depletion luminescence
[8] = biological target: Calcium-dependent protein kinase 4 (Plasmodium falciparum (isolate 3D7)) (UniProt Q8IBS5); assay: PfCDPK4 kinase inhibitors, biochemical, TCAMS library (AID 1159588; cut-off not given, nearly all actives have IC50 up to about 0.91 µM); conditions: recombinant PfCDPK4, Kinase-Glo ATP depletion luminescence
Sequence of Calcium-dependent protein kinase 4 (Plasmodium falciparum (isolate 3D7)) (Q8IBS5 whole entry, looked up): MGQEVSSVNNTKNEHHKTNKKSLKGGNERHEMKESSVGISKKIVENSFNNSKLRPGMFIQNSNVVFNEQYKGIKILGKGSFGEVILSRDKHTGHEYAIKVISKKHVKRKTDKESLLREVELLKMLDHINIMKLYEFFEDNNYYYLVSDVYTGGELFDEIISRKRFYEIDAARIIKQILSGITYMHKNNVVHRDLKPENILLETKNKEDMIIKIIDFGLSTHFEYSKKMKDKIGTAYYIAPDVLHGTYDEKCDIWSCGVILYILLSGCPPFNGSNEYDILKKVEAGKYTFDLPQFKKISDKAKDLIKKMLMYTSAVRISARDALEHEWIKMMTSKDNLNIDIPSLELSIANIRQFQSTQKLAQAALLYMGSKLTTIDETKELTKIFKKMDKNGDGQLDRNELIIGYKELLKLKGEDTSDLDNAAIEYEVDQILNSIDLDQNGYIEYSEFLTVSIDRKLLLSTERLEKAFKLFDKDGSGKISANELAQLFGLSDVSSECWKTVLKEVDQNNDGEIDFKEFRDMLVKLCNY

Sequence of Calcium-dependent protein kinase 1 (Plasmodium falciparum (isolate 3D7)) (P62344 whole entry, looked up): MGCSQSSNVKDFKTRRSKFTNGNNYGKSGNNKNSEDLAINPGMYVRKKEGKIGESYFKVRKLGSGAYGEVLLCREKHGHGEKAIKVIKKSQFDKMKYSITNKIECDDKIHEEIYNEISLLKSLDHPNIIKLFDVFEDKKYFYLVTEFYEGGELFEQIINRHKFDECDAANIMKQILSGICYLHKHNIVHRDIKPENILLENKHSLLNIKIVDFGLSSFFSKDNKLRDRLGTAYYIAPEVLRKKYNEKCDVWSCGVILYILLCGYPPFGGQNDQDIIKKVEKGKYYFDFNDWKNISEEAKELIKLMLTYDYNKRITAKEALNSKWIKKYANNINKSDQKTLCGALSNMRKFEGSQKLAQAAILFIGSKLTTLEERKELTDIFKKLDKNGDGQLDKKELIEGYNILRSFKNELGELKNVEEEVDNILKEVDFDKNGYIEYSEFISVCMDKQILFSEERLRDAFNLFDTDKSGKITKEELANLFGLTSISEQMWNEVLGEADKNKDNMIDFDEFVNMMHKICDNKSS
Sequence of Plasmodium falciparum protein kinase 6 (PK6, PF3D7_1337100) (Q8IDW1 1-305): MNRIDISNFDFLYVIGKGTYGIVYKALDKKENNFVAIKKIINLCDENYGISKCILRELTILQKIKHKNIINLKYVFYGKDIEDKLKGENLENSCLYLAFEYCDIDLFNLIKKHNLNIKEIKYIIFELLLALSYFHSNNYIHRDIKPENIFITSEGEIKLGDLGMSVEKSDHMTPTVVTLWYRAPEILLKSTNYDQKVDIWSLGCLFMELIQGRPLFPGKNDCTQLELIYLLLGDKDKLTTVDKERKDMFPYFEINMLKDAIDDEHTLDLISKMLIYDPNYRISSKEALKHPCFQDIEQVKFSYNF
Sequence of L-lactate dehydrogenase (Plasmodium falciparum (isolate CDC / Honduras)) (Q27743 whole entry, looked up): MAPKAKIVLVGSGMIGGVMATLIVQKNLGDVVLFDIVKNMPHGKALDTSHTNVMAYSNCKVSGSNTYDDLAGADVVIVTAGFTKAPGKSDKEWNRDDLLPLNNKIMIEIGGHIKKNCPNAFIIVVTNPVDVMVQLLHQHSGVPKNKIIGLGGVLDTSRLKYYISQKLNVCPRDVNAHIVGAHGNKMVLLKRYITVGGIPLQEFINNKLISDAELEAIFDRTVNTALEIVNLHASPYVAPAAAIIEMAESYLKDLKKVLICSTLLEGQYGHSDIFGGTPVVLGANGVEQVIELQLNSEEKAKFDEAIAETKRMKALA
Sequence of Protein kinase 7 (PK7), Plasmodium falciparum 3D7 (PF3D7_0213400) (Q7YTF7 1-343): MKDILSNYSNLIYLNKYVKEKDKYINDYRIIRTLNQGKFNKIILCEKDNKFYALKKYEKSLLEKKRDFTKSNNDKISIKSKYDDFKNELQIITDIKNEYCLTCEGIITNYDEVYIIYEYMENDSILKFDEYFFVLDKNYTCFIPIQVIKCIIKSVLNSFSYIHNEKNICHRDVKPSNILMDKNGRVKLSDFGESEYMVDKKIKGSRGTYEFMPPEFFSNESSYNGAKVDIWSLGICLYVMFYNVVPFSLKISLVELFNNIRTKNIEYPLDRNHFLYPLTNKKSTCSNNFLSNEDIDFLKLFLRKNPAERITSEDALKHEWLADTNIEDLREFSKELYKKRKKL

Row | SMILES | growth inhibition [1] | inhibition [2] | inhibition [3] [%] | growth inhibition [4] | outcome [5] | outcome [6] | outcome [7] | outcome [8]
1 | CCCc1cc(OC)c(CC2c3cc(O)c(Cl)cc3CCN2C)cc1OC (stereo not given) | 99% (active) | 19% | -5 | 100% (active) | inactive | inactive | inactive | inactive
2 | CC(C)N1CCN(CCCNc2c3ccccc3nc3ccccc23)CC1 | 1% | 29% | 8 | 100% (active) | inactive | inactive | inactive | inactive
3 | Cc1ccccc1CNc1noc(-c2c(-c3ccccc3)noc2C)n1 | 70% (active) | -4% | -2 | 94% (active) | inactive | inactive | inactive | inactive
4 | O=C(NCCc1cccc(F)c1)c1ccc(N2CCN(c3ccncc3)CC2)cn1 | 7% | 4% | -3 | 94% (active) | inactive | inactive | inactive | inactive
5 | CCN1CCC(N(CCCCCCc2ccc(C(F)(F)F)cc2)C(=O)Cn2c(CCc3cccc(F)c3F)cc(=O)c3ccccc32)CC1 | 82% (active) | 32% | -7 | 88% (active) | inactive | inactive | inactive | inactive
6 | O=C(Nc1ccsc1)Nc1cccc(-c2cccc(-c3nc4ccc(C(F)(F)F)cc4[nH]3)c2)c1 | 101% (active) | 76% (active) | -7 | 102% (active) | inactive | inactive | inactive | inactive
7 | CC(=O)c1ccc(S(=O)(=O)N2CCC(C(=O)Nc3ccccc3N3CCCC3)CC2)cc1 | 99% (active) | -3% | -8 | 95% (active) | inactive | inactive | inactive | inactive
8 | CCOC(=O)c1ccc(NC(=O)N(Cc2ccc(-c3ccc(CN4CCNCC4)cc3)cc2)C2CCN(Cc3ccccc3)CC2)cc1 | 93% (active) | 14% | 3 | 102% (active) | inactive | inactive | inactive | inactive
9 | Cc1ccc(NC(=O)c2ccc(N3CCN(c4ccncc4)CC3)cc2)cc1F | 79% (active) | 47% | -1 | 100% (active) | inactive | inactive | inactive | inactive
10 | Cc1ccc(Cn2ncc(N3CCNCC3)c(Cl)c2=O)cc1NC(=O)Nc1ccc(-c2ccccc2)cc1 | 30% | 56% (active) | 6 | 90% (active) | inactive | inactive | inactive | inactive
11 | COc1ccc2nccc(NN=Cc3ccc(Cl)cc3)c2c1 | 72% (active) | 9% | -1 | 101% (active) | inactive | inactive | inactive | inactive
12 | COc1ccc2nccc([C@@H](O)CN3CCC(NCc4cc5ccc(Cl)cc5[nH]4)CC3)c2c1 | 61% (active) | 30% | 4 | 99% (active) | inactive | inactive | inactive | inactive
13 | CC(C)[C@@H](C(=O)NCc1cccc(C(F)(F)F)c1)N1C(=O)CCC1C(=O)Nc1ccc([N+](=O)[O-])cc1 (stereo not given in full) | 2% | -5% | -2 | 94% (active) | inactive | inactive | inactive | inactive
14 | CCN(CCCN1CCCCC1)c1cc(C)nc(Nc2ccc(C)cc2C(F)(F)F)n1 | 35% | 23% | -2 | 101% (active) | inactive | inactive | inactive | inactive
15 | O=c1c2sc(-c3ccc(Cl)cc3)cc2ncn1Cc1ccc(OCCN2CCCC2)c2ccccc12 | 81% (active) | 38% | 1 | 100% (active) | inactive | inactive | inactive | inactive
16 | O=C(Nc1ccccc1O)c1ccc(S(=O)(=O)c2ccc(Cl)cc2)cc1 | 85% (active) | 18% | -7 | 90% (active) | inactive | inactive | inactive | inactive
17 | CN(C)CCOc1cc(NC(=O)Nc2ccc(Oc3ccccc3)cc2)ccc1I | 4% | 13% | 4 | 89% (active) | inactive | inactive | inactive | inactive
18 | CN(C)CCOc1cccc(NC(=O)Nc2ccc(-c3ccccc3)cc2)c1 | 16% | 11% | -1 | 90% (active) | inactive | inactive | inactive | inactive
19 | O=C1Nc2cccc3c2C1(CCCCCN1CCC(c2c[nH]c4ccncc24)CC1)CCC3 (stereo not given) | 3% | 8% | 6 | 95% (active) | inactive | inactive | inactive | inactive
20 | OC1(c2ccccc2)c2cc(Cl)ccc2OC1c1nc2c(Cl)ccc(Cl)c2o1 (stereo not given) | 89% (active) | 7% | -6 | 98% (active) | inactive | inactive | inactive | inactive

Row | SMILES | growth inhibition [1] | inhibition [2] | inhibition [3] [%] | growth inhibition [4] | outcome [5] | outcome [6] | outcome [7] | outcome [8]
21 | NC(N)=NN=Cc1ccc2ccc3ccccc3c2c1 | 89% (active) | 34% | 5 | 101% (active) | inactive | inactive | inactive | inactive
22 | CCN1CCN(c2cc(C)c3cc(NC(=O)c4cncc(Br)c4)ccc3n2)CC1 | 63% (active) | 3% | 3 | 97% (active) | inactive | inactive | inactive | inactive
23 | CC(=O)Oc1cc(C)ccc1C1CCN(CCCCNC(=O)c2ccc(-c3ccc(C(F)(F)F)cc3)cc2)CC1 | 94% (active) | 54% (active) | -7 | 100% (active) | inactive | inactive | inactive | inactive
24 | Fc1ccc(NC(=S)NCCc2ccccc2)cc1 | 0% | -1% | 3 | 99% (active) | inactive | inactive | inactive | inactive
25 | Oc1cccc(Nc2nc(NCc3ccco3)c3ccccc3n2)c1 | 74% (active) | 9% | 0 | 103% (active) | inactive | inactive | inactive | inactive
26 | COCCNCc1nc(-c2ccc3c(Nc4ccc(Cl)cc4F)ccnc3c2)cs1 | 100% (active) | -4% | -1 | 101% (active) | inactive | inactive | inactive | inactive
27 | CCc1c[nH]c2c(N3CCCCC3=O)cc(C(=O)N[C@@H](Cc3ccccc3)[C@H](O)CNCc3cccc(OC)c3)cc12 | 99% (active) | 8% | -1 | 101% (active) | inactive | inactive | inactive | inactive
28 | COc1cc2nc(NCCn3cccn3)nc(NCCc3ccccc3)c2cc1OC | 100% (active) | 12% | -3 | 102% (active) | inactive | inactive | inactive | inactive
29 | COc1cc(CN2CCC(C(=O)Nc3ccc(-c4cccc(C)c4)cc3)CC2)ccc1O | 85% (active) | 25% | 3 | 100% (active) | inactive | inactive | inactive | inactive
30 | COc1cc(Cc2cnc(N)nc2N)ccc1OCc1ccc(-c2csnn2)cc1 | -2% | 33% | -4 | 97% (active) | inactive | inactive | inactive | inactive
31 | O=C(Nc1ccc2c(ccn2C2CCCN(Cc3cc(F)cc(F)c3F)CC2)c1)c1ccco1 (stereo not given) | 94% (active) | 7% | -1 | 89% (active) | inactive | inactive | inactive | inactive
32 | COc1ccc2ncc(Cl)c(CCN3C[C@H](CNCc4ccc5c(n4)NC(=O)CS5)[C@H](O)C3)c2n1 | 16% | 2% | 3 | 94% (active) | inactive | inactive | inactive | inactive
33 | Cc1cccc2[nH]c(-c3cccc(-c4ccc(CN5CCN(CCO)CC5)cc4)c3)nc12 | 63% (active) | 12% | -4 | 101% (active) | inactive | inactive | inactive | inactive
34 | O=S(=O)(c1cc(Cl)ccc1Cl)N1CCCCC(c2ccc(C(F)(F)F)cc2)=N1 | 68% (active) | 15% | -1 | 87% (active) | inactive | inactive | inactive | inactive
35 | CCCCN(CCCC)CCC(O)C(=Cc1ccc(Cl)cc1Cl)c1ccc(C(F)(F)F)cc1N (stereo not given) | 99% (active) | -9% | 1 | 100% (active) | inactive | inactive | inactive | inactive
36 | CC(C)CCNC(=O)C1Cc2c([nH]c3cc(Br)ccc23)C2(CCN(Cc3ccccc3)CC2)N1 (stereo not given) | 45% | 10% | -5 | 96% (active) | inactive | inactive | inactive | inactive
37 | CCOc1cc(C(=O)Nc2cccnc2)ccc1-c1nc2cc(Cl)c(Cl)cc2[nH]1 | 70% (active) | 9% | 0 | 100% (active) | inactive | inactive | inactive | inactive
38 | CC(C)CCN1CCCN(Cc2cccc(NC(=O)c3ccc(-c4ccccc4)cc3)c2)CC1 | 21% | 27% | 7 | 92% (active) | inactive | inactive | inactive | inactive
39 | Oc1ccc(CN2CCC(NCc3cccc4ccccc34)CC2)cc1 | 8% | 8% | -3 | 97% (active) | inactive | inactive | inactive | inactive
40 | CC(C)(C(=O)Nc1ccc(C2CCC(NCC3CC3)CC2)c(Cl)c1)c1cccc(OC(F)F)c1 (stereo not given) | 23% | 34% | -4 | 99% (active) | inactive | inactive | inactive | inactive
